Screens deposited in PubChem by Center for Chemical Genomics, University of Michigan.
An excerpt weighted towards active compounds, which were near 0.9% of everything screened.
CDC25B CDK2 inh: primary biochemical HTRF screen for blockers of M-phase inducer phosphatase 2 binding to CDK2/cyclin A. z-score (concentration not given with the values). hit rate 0.72% among 94,000. AID 1259370, 2018. HTRF CDC25B-CDK2/CyclinA binding, anti-His/anti-Flag; active compounds read high; in the data active means z-score above about 3.2
TAR Tat displ: TAR RNA-Tat peptide displacers, HIV-1, primary screen, biochemical, FRET, FAM/TAMRA-labeled Tat; hit rate 0.6% among 100,000; HIV-1 TAR RNA, Tat peptide displacement FRET; active compounds read high; z-score (concentration not given with the values); active means z-score of 3 or more in at least 2 runs
* = called active by the depositor; / = no result shown; ! = not confirmed by another sample.

SMILES | CDC25B CDK2 inh | TAR Tat displ
CN1CSC2=C(C#N)C(c3ccccc3)CC(=O)N2C1 (stereo not drawn) | 4.1 | 0.4
Clc1cccc(-c2nn[nH]n2)c1 | -0.98 | 2.3
COc1cccc(OC)c1C(=O)NN | -2.1 | /
O=C1c2cc([N+](=O)[O-])ccc2-c2ccc([N+](=O)[O-])cc21 | 0.65 | /
O=C(CSc1nc(-c2cccs2)nc2cc(=O)[nH]n12)Nc1ccccc1 | / | 0.68
CC1CCCCC1NC(=O)Cn1ncn2nc(-c3cccs3)cc2c1=O (stereo not drawn) | -3.2 | 0.11
CC1CCC(NC(=O)C2(C)Cn3c(cc4occc43)C(=O)N2CCN2CCOCC2)CC1 (stereo not drawn) | / | 2.2
N#CC1=C2SCN(Cc3ccccc3)CN2C(=O)CC1c1cccc2ccccc12 (stereo not drawn) | 0 | -0.85
COC(=O)Cn1c2ccc(Cl)cc2c2nc3ccccc3nc21 | 19* | 0.17
COC(=O)c1cc(S(=O)(=O)Nc2cc(Cl)ccc2OC)cn1C | -1.2 | 1.9
NC(=O)CSc1nc2ccccc2c(=O)[nH]1 | -0.94 | 2
C=CCOc1ccc(C2Nc3ccccc3S(=O)(=O)N2Cc2ccccc2)cc1OCC (stereo not drawn) | -0.24 | /
O=C(CCc1nnc2ccc(NCc3ccc(Cl)cc3)nn12)Nc1ccc2c(c1)OCO2 | / | 0.07
O=C(Nc1ccc(-n2nncc2-c2ccco2)cc1)c1cnc2n(c1=O)CCS2 | / | 7.3*
C=CCN1C(=O)C2(c3ccccc31)c1c(oc3ccc(C)cc3c1=O)C(=O)N2CCCOC(C)C (stereo not drawn) | -0.34 | 1.3
Cc1occc1-c1nnc2sc(/C=C/c3ccccc3Cl)nn12 | 1.2 | 7.7*
COc1ccc(-c2nc3c(c(=O)[nH]2)Cc2cc(Br)cc(OC)c2O3)cc1OC | -0.88 | 13*
O=C(Nc1ccccc1)Nn1cnnc1 | -0.44 | /
COc1ccc(OC)c(C2CC(=O)N3CN(c4ccc(Br)cc4)CSC3=C2C#N)c1 (stereo not drawn) | 4.5* | -0.7
CC(C)(C)c1cc(C(=O)N/N=C/c2cc(Br)cc(Br)c2O)n[nH]1 | -1.6 | /
COc1cc(-c2coc3cc(OCc4ccccc4)c(OC)c(O)c3c2=O)cc(OCc2ccccc2)c1OC | / | 26*
Cc1cc2c(cc3n2CC(C)(C(=O)NC2CCCCC2)N(C(C)C)C3=O)o1 (stereo not drawn) | / | 7.2*
O=C(O)Cn1ncn2c(c(-n3cccc3)c3c4c(sc32)CCCC4)c1=O | 6.1 | 2.4
C=CCOc1ccc(C2c3c(-c4ccccc4O)n[nH]c3C(=O)N2Cc2cccnc2)cc1OCC (stereo not drawn) | 0.48 | -2.8
Cc1nnsc1C(=O)Nc1sc2c(c1C(=O)NC1CCS(=O)(=O)C1)CCC2 (stereo not drawn) | -1.3 | 1.4
SMILES | CDC25B CDK2 inh | TAR Tat displ
Cc1cccn2cc(CNS(=O)(=O)c3cc(F)ccc3F)nc12 | -0.92 | /
Fc1ccc(-c2cn3ccccc3n2)cc1 | 1.2 | 1.2
COc1cc2c(cc1OC)C1=C(C#N)CN(c3ccc(C)c(C)c3)CN1CC2 | 15* | 0.35
Oc1ccc([C@H]2Oc3cc(O)cc(O)c3C[C@H]2O)cc1 | / | -0.59
Cc1ccc(NC(=O)Nc2cccnc2)cc1Cl | 0.99 | /
Cc1[nH]nc(-c2ccc(S(=O)(=O)N3CCN(c4ncccn4)CC3)s2)c1C | / | -0.54
O=C(CCc1nc2sc3c(c2c(=O)[nH]1)CCCCC3)NC1CCCC1 | / | 18*
N#CC1=C2SCN(Cc3ccco3)CN2C(=O)CC1c1ccc(Br)cc1 (stereo not drawn) | -1.8 | 2.1
COc1ccc(N2CSC3=C(C#N)C(c4c(OC)ccc5ccccc45)CC(=O)N3C2)cc1 (stereo not drawn) | 6.4* | -2
Cc1ccc(CSc2nc(-c3cccs3)nc3cc(=O)[nH]n23)cc1 | / | 0.81
O=C(Nc1cccc([N+](=O)[O-])c1)c1ccc2c(c1)C(=O)N(c1cccc3ccccc13)C2=O | 0.77 | /
COc1ccc(N2C(=O)C3CC=CC(C)C3C2=O)cc1 (stereo not drawn) | 0.4 | 0.29
Cc1cc(-c2ccccc2)c2c(n1)sc1c(O)cc(=O)[nH]c12 | -1.6 | -1.1
Cn1c(=O)n(Cc2ccccc2)c(=O)c2c1nc1n2CCN1c1ccc(F)cc1 | / | 1.6
CCOC(=O)N1CCN(c2cc(NCC(=O)O)c3c4c(onc24)-c2ccccc2C3=O)CC1 | 3.2* | -6.2
O=c1c(-c2ccccc2)c(C(F)(F)F)oc2c(CN3CCCC3)c(O)ccc12 | 15* | 0.65
CCC(=O)Nc1ccc2nc(SCC(N)=O)sc2c1 | -1.7 | -0.15
COc1ccc(CCn2c(C)c3c(C)nn4cc(-c5ccc(C)o5)cc4c3c2C)cc1OC | 8 | 35*
COc1ccc(-c2oc3cc(O[C@H]4O[C@H](CO)[C@@H](O)[C@H](O)[C@H]4O)c(OC)c(O)c3c(=O)c2OC)cc1O | / | 2.3
Cc1cc2c(cc1CNC(=O)Cn1cc(C(=O)C3CC3)c3ccccc31)OCCCO2 | / | 1.3
O=c1c(O)c(-c2ccc(O)c(O)c2)oc2cc(O)cc(O)c12 | -1.9 | 28*!
Cc1cc(C)c(S(=O)(=O)Nc2cc(Br)c(O)c3ccccc23)c(C)c1 | 19* | /
CCCNC(=O)c1cc([N+](=O)[O-])cc2c1-c1ccc([N+](=O)[O-])cc1C2=O | 16* | /
Cc1nc(N2CCCC2)cc(N2CCN(C(=O)Nc3ccccc3)CC2)n1 | -0.11 | 0.7
C=CC[n+]1ccc(/C=C2\Sc3ccccc3N2C)cc1 | -3.4 | 1.6
SMILES | CDC25B CDK2 inh | TAR Tat displ
CCOc1cc(CNc2ccc3[nH]c(=O)[nH]c3c2)cc(Br)c1OCC | -1.7 | 0.85
O=c1[nH]cc(C(F)(F)F)cc1Cl | -2.6 | /
Cc1cc(C)cc(NC(=O)N2c3ccccc3NC3=C(C(=O)CCC3)C2c2cccs2)c1 (stereo not drawn) | / | 1.8
CC(C)N1C(=O)C(O)(CC(=O)c2ccccc2)c2ccccc21 (stereo not drawn) | 0.13 | 0.83
NC(=O)C1CCN(C(=O)C2CCN(c3ccc(Cl)cc3)C2=O)CC1 (stereo not drawn) | / | 0.89
CCc1ccc(S(=O)(=O)Nc2cc(-c3c(O)ccc4ccccc34)c(O)c3ccccc23)cc1 | 0.58 | /
Cc1ccc(/C=C/c2nn3c(-c4ccncc4)nnc3s2)cc1 | -2.1 | -1.2
CCOC(=O)c1cc(-c2ccccc2)sc1NC(=O)CSc1nc2ccccc2s1 | -0.35 | /
O=C(CCCN1C(=O)CSc2ncccc21)N1CCc2ccccc21 | -1.5 | -0.18
O=C1c2cccc3c(N4CCOCC4)ccc(c23)C(=O)N1c1cc(Cl)ccc1O | 9.7* | -4.8
Cc1ccc(S(=O)(=O)Nc2ccc(O)c3cccnc23)cc1 | 8.3* | 0.05
COc1cscc1C(=O)Nc1cc(C(F)(F)F)cc(C(F)(F)F)c1 | -0.73 | /
C=CC1=C(C(=O)O)N2C(=O)[C@@H](NC(=O)/C(=N\O)c3csc(N)n3)[C@H]2SC1 (stereo in doubt) | / | -0.39
CCOCCOc1ccc2oc(C(=O)CC(=O)OCC)cc(=O)c2c1 | -1.1 | /
Cc1ccc(C)c(C(=O)CC2(O)C(=O)N(Cc3ccccc3C)c3ccccc32)c1 (stereo not drawn) | -0.79 | /
O=C1c2ccccc2-c2onc3c(N4CCCC4)cc(NCCO)c1c23 | -1.1 | -5.9
CC1(C(=O)NC2CCCCC2)Cn2c(cc3occc32)C(=O)N1CCN1CCOCC1 (stereo not drawn) | / | 4*
CCOC(=O)C1CCN(c2nnc(-n3c(C)ccc3C)s2)CC1 | 4 | -0.52
O=C(C1CCCN(c2nnc(N3CCCCC3=O)s2)C1)N1CCN(c2ccccc2)CC1 (stereo not drawn) | / | 2.5
O=C(CSc1nnc2sc3ccccc3n12)c1ccc2c(c1)OCCO2 | -0.49 | /
O=C(O)CCCNc1cc(N2CCC(=O)CC2)c2noc3c2c1C(=O)c1ccccc1-3 | 14* | 27*
CC(C)(C)c1ccc(N/C=C(\C#N)C(=O)c2ccsc2)cc1 | 13* | /
CCCN(CCC)C(=O)Nc1cn(CC(C)C)c(=O)c2ccccc12 | / | 1.9
